WT yeast gro inh = growth inhibition of WT yeast, mitochondrial fusion screen; mitochondrial fusion phenotypic screen, WT strain; inhibition, % at 10 µM; actives 2.1% (n = 190,000); AID 1362; in the data active = inhibition above about 58%; tested in S. cerevisiae
RAM network inh = blocks the yeast RAM network; S. cerevisiae dse1pr::URA3 reporter, 5-FOA growth OD615, 2 d; analog-sensitive cbk1-as2 kinase mutant strain; inhibition, % at 50 µM; actives 1.8% (n = 190,000);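 active = inhibition above a set limit, 3 SD over mean compound inhibition, cut at about 8.4% in these data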;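 also: 0% = DMSO-only wells with no growth and 100% = 10 µM 1-NA-PP1 full growth; inhibition rescues growth on 5-FOA so higher OD means more RAM inhibition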
CHOP inh = blocks CHOP induction under ER stress; CHO-K1 CHOP-promoter luciferase, tunicamycin-induced, 15-18 h; inhibition, % at 10 µM; actives 3.8% (n = 220,000); AID 2732;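 active = compounds that reduced the stress-induced luciferase reporter signal by more than about 70% of percent inhibition, limit read from the data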;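 also: 0% = tunicamycin plus vehicle and 100% = wells without tunicamycin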
L major viab = reduces viability of Leishmania major promastigotes; actives 9% (n = 200,000); AID 1063; resazurin fluorescence viability; inhibition, % at 10 µM; in the data active = inhibition above about 50%;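 also: promastigotes grown with compound for 44 hours at 28 °C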
CHOP confirm = confirmation of CHOP induction inhibitors. shares compounds with CHOP inh. CHO-CHOP promoter luciferase reporter, tunicamycin-induced, luminescence. inhibition, % at 10 µM. actives 45% (n = 2,100). AID 504437;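 active = mean of three repeat readings of reporter signal inhibition above a set limit, cut at about 70% in these data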;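 also: 0% = tunicamycin plus vehicle and 100% = wells lacking tunicamycin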
Starred values were filed as active, the others as inactive; · = no result given; ! = a repeat was not active. In the library only some 13% were active in any assay of this set; here they are far more common.

SMILES	WT yeast gro inh	RAM network inh	CHOP inh	L major viab	CHOP confirm
CC12CCC(=O)N1C(C(=O)OCC(=O)Nc1cc(S(=O)(=O)N3CCCCC3)ccc1Cl)CS2 (stereo unspecified)	8	0	-4	-1	·
Cc1ccc(CSc2nc3ccncc3n2CC(=O)Nc2cc(C)cc(C)c2)cc1	1	-2	96*	0	26
CC1(C)CC(=O)C=C(N2CCNCC2)C1	-2	0	-15	-3	·
CCOC(=O)C(NC(=O)Nc1cccc(C)n1)(OCC(F)(F)F)C(F)(F)F (stereo unspecified)	-10	1	106*	-6	95*
COCCn1cnc2c(c1=O)c1nc3ccccc3nc1n2/N=C/c1cccc(OC)c1	·	·	101*	·	107*
COc1ccc(OC)c2[nH]c(=O)c(CCNC(=O)c3cccs3)cc12	2	-1	2	11	·
CCCOc1ccc(Cc2c(Cl)nc(SC)nc2OC)cc1	38	0	47	-3	·
O=C(NC1CCCCC1)C(c1ccc(O)c(O)c1)N(C(=O)Cn1nnc2ccccc21)c1cccc(O)c1 (stereo unspecified)	1	5	-10	-4	·
O=C1Nc2ccc(Br)cc2/C1=C/C(=O)c1ccc2c(c1)OCO2	·	·	107*	·	-37
CCOc1cc(/C=N/NC(=O)Cc2ccc(C(F)(F)F)cc2[N+](=O)[O-])c(Br)cc1OC	13	1	101*	-7	100*
Cc1cccc(NC(=O)CSc2nc(C)c(CC(=O)c3ccc(Br)cc3)c(C)c2C#N)c1C	-28	1	103*	-6	106*
COc1cc(OC)c(OC)cc1/C=N/Nc1ncnc2c1[nH]c1ccccc12	3	5	104*	61*	72*
O=C(NC1CCS(=O)(=O)C1)c1cc(-c2ccccc2)nc2ccccc12 (stereo unspecified)	1	2	21	12	·
CC(C)(CN1CCN(c2ccccc2)CC1)NS(=O)(=O)c1ccccc1	·	·	5	·	·
O=C(O)CCN1CCc2ccccc2C1c1cccs1 (stereo unspecified)	-8	0	-1	0	·
CCc1nc2c(cnn2-c2ccc(Cl)cc2)c(=O)n1-c1ccc(OC)cc1	53	8	101*	17	88*
Cn1c(SCc2ccccc2)nc(C(F)(F)F)cc1=O	9	2	29	-5	·
CCCC1/C(=N/O)CC(c2ccccc2)NC1c1ccccc1 (stereo unspecified)	12	3	106*	25	35
COC(=O)Nc1[nH]ncc1[N+](=O)[O-]	-14	2	-20	-1	·
COc1ccc(OCc2cccc(C(=O)O)c2)cc1	4	0	105*	·	126*
CCN1/C(=C/c2ccc3cc(C)ccc3[n+]2C)Sc2ccc3sccc3c21	95*	4	109*	101*	102*
Oc1ccc(-c2csc(Nc3ncccn3)n2)cc1O	5	0	-20	39	·
c1ccc(Nc2c3c(nc4ncnn24)CCC3)cc1	-1	1	54	-4	·
Cc1cc(C)nc(N/N=C/c2ccccc2OCc2ccc([N+](=O)[O-])cc2)n1	15	-2	-4	7	·
CCn1cc(C(=O)NCCCN2CCCC2)c(=O)c2cc(S(=O)(=O)N3CCc4ccccc4C3)ccc21	0	-1	22	46	·
SMILES	WT yeast gro inh	RAM network inh	CHOP inh	L major viab	CHOP confirm
CCn1c2ccccc2c2cc(NC(=O)CSc3nnc(-c4ccc(OC)cc4)n3N)ccc21	13	2	102*	-1	43
Cc1ccc(-c2noc(CN(C(=O)Cc3ccccc3)C(C)C)n2)cc1	19	1	38	16	·
Cc1ccc(NC(=O)COC(=O)c2cc(Cl)ccc2Cl)c(Br)c1	15	7	43	-4	·
O=C1c2ccccc2C(=O)N1CC(=O)N1c2ccccc2CCc2ccccc21	9	2	13	-2	·
Cc1oc(S(=O)(=O)N2CCCCC2)cc1NC(=O)Nc1ccc(F)cc1	·	·	41	·	·
Cc1occc1C(=O)Nc1sc2c(c1C(N)=O)CCCCC2	-5	1	96*	1	11
Cc1oc2ccc(NS(=O)(=O)c3ccccc3)cc2c1C(=O)Nc1ccccc1	1	5	65	-1	·
CC(=O)Nc1cccc(Oc2ccc(-c3noc(C)n3)cc2)c1	0	-1	46	41	·
Cc1[nH]n(-c2ccccc2)c(=O)c1N=Nc1ccccc1O	0	9.9*	105*	3	19
CCC(CC)c1nnc(NC(=O)c2c(C)nn(Cc3ccccc3Cl)c2C)s1	39	0	105*	13	90*
CN(C)S(=O)(=O)c1ccc(N2CCCC2)c(C(=O)NC(c2ccccc2)c2ccccc2)c1	15	2	11	23	·
CCn1c(COc2cccc(C)c2C)nnc1SCC(=O)Nc1cc(C)on1	-5	2	-15	-1	·
CC(/C=N/n1c(C2CCCCC2)n[nH]c1=S)=C\c1ccccc1	89*	0	107*	-6	102*
COc1ccc(C2=C(CN(C)C)C(c3ccccc3)c3ccccc3O2)cc1 (stereo unspecified)	43	1	104*!	100*!	43
COc1ccc(C)cc1NC(=S)NC12CN3CN(CN(C3)C1)C2	2	1	-5	-4	·
N#Cc1cnn2ccn(C3OC(CO)C(O)C3O)c12 (stereo unspecified)	·	·	3	·	·
O=c1nc(Nc2ccc(OCc3ccccc3)cc2)sc2ncccc12	-11	9.3*	102*	-7	-24
CN(CC(=O)Nc1cccc(F)c1)C(=O)CCCc1cccs1	0	1	-11	-1	·
O=C(CSc1nc2ccsc2c(=O)n1CC1CCC(C(=O)O)CC1)c1ccc(Cl)cc1 (stereo unspecified)	1	3	102*	-2	-34
O=C(CCl)Nc1cn(-c2ccccc2)nc1-c1ccccc1	29	3	107*	99*	106*
Cc1cc(S(=O)(=O)NCC(C)C)ccc1OCC(=O)NCc1ccco1	0	2	-3	0	·
O=C(Nc1ccc(OC(F)(F)C(F)F)c(NC(=O)c2cccc(F)c2)c1)c1cccc(F)c1	-4	8	17	-5	·
Cc1ccc(C(=O)Nc2cnc3ccccc3c2)cc1	3	0	98*	-1	117*
c1ccc(CN2CCC(Nc3nc(-c4ccccc4)nc4ccccc34)CC2)cc1	-28	1	102*	100*	38
COc1cc(/C=N/NC(=O)CSc2n[nH]c(=O)[nH]c2=O)cc(OC)c1O	-2	0	-28	-6	·
SMILES	WT yeast gro inh	RAM network inh	CHOP inh	L major viab	CHOP confirm
COc1ccc(/C=N/N(Cc2ccccc2)c2ccccc2)cc1O	83*	4	104*	3	12
CCC(=O)Nc1ccc(N2CCCCC2)cc1	9	1	31	-2	·
COc1ccccc1Nc1nc(NCC(C)C)nc(N)c1[N+](=O)[O-]	·	·	101*	·	37
CCOC(=O)CNC(=S)N(Cc1ccccc1)Cc1ccccc1F	6	7	29	20	·
Cc1ccc(S(=O)(=O)CCc2nc3ccccc3[nH]2)cc1C	20	2	27	-2	·
O=C(Nc1ccccc1)C1=C(c2ccccc2)S(=O)(=O)CCS1(=O)=O	9	4	108*	-1	110*

Screening results (PubChem)
